# Bioassay records (PubChem BioAssay)
# CtBP-E1A blk: inhibitors of CtBP/E1A interaction. AlphaScreen GST-E1A/His-CtBP binding, 1536-well; stronger effect = lower value. actives 0.49% (n = 340,000). activity change, % (test concentration not listed). AID 651724; in the data active = activity change below about -65%; inconclusive = mostly about -30% to -63%
#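 In 5 uL wells, 23 nL compound meets equimolar GST-E1A and His-CtBP (5X stock 125 nM each) for 2 h, 37 °C. Beads (5X, 50 ug/mL) then 1 h, 37 °C, dark.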
# TDP1 block: TDP1 (human) enzyme inhibition; recombinant TDP1, AlphaScreen DNA substrate cleavage; Potency, µM (titrated, usually from 130 µM), for inactives: at the top dose activity change, negative = inhibition, actives largely listed as inhibitors; actives 0.28% (n = 350,000); note: potency is the fitted concentration of half-maximal effect; nearly all actives have a fitted effect of over 40% in size
#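 E. coli-derived human Tdp1, 1 nM final. Cpd preinc 15 min RT; substrate 15 nM final, 5 min RT; AS bead mix 10 ug/ml final, 10 min RT. Signal loss = tyrosine-FITC cleavage. No-enzyme wells = max signal.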
# TDP1 cell CPT: DT40-hTDP1 cell growth loss with CPT; Potency, µM (titrated, usually from 46.2 µM), without a hit: at the highest dose activity change, negative = growth inhibition, actives largely listed as inhibitors; AID 686979; chicken DT40 Tdp1-/-;hTDP1 cells + 20 nM CPT, ATP luminescence, 48 h; actives 12% (n = 420,000); note: potency is the fitted concentration of half-maximal effect; nearly all actives have a fitted effect of over 55% in size
#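 Chicken DT40 Tdp1-/- cells complemented with human TDP1, 400 cells/well, exposed to compounds plus 20 nM camptothecin for at least 48 h at 37 C; viability read as ATP content by CellTiter-Glo luminescence.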
# Six1-Eya2 blk: inhibitors of human Six1/Eya2 interaction; activity change, % (concentration not given with the values); actives 0.56% (n = 360,000); Q15475+O00167; AlphaScreen GST-Six1/His-Eya2 binding, biochemical; stronger effect = lower value; AID 651725; in the data active = activity change below about -65%; inconclusive = mostly about -30% to -63%
# Target sequence (O00167 whole entry, looked up): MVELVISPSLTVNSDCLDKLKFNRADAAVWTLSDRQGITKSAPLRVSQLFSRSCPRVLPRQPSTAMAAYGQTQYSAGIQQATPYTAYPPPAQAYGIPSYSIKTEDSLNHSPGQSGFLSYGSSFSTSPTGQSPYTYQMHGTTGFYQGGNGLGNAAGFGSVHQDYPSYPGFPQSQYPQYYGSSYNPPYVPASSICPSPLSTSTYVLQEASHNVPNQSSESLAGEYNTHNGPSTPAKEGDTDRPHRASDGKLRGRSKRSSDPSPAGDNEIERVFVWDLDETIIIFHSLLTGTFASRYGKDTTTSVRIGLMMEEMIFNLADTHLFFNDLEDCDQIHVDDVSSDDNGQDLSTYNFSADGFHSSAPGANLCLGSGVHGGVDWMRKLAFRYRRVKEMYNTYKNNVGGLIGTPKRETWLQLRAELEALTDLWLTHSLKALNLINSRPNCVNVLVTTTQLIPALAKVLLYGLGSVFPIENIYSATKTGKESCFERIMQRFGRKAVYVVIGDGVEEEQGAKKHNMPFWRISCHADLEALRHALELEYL
# Target sequence (Q15475 whole entry, looked up): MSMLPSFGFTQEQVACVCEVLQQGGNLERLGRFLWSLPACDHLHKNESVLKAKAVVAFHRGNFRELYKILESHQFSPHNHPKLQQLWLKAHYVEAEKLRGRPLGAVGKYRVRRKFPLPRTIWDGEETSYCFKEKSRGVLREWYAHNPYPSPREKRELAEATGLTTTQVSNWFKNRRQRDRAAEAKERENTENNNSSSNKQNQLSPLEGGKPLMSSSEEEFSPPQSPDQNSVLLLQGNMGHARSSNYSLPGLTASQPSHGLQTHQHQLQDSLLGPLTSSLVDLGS
#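 Compounds are tested against tagged Six1 and Eya2 proteins bridged by glutathione donor and nickel acceptor beads; after a one-hour incubation at 37 °C without light, AlphaScreen emission is recorded.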
# IL-1B inflam inh: inflammasome signaling inhibition, IL-1 beta readout. THP-1 LPS/ATP IL-1B secretion, AlphaLISA, 16 h; stronger effect = lower value. activity change, % at 57.5 µM. actives 4.7% (n = 360,000). AID 743279; in the data active = activity change below about -50%; inconclusive = mostly about -30% to -49%
#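 Secreted IL-1B measured by AlphaLISA bead assay after 16 h compound exposure of THP-1 cells; compounds (final up to 57.5 uM) added 1 h before LPS (250 ng/mL) and ATP (1.25 mM) stimulation; lower signal means less secretion.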
# DT40 TDP1 no CPT: qHTS for Inhibitors of human tyrosyl-DNA phosphodiesterase 1 (TDP1): qHTS in cells in absence of CPT; DT40 Tdp1-/- hTDP1 cells, no CPT, ATP luminescence, 48 h; Potency, µM (top dose mostly 46.2 µM), inactives show at the top dose activity change, negative = growth inhibition, hits mostly inhibitors; actives 15% (n = 420,000); AID 686978, 2013; note: potency is the fitted concentration of half-maximal effect; nearly all actives have a fitted effect of over 55% in size
#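 Luminescent ATP content (CellTiter-Glo) served as the growth readout. Knockout chicken DT40 cells expressing human TDP1 were exposed to compounds without camptothecin for a minimum 48 hr at 37 °C.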
# Numbers without * were called inactive; i = inactive; ? = inconclusive; . = not tested or not shown; [ ] = remark or other dose. Compounds with a hit are over-represented: about 18% of the library has one in this group of screens. Unless noted, calls come from the whole dose curve; as a rule, active = well fitted curve in the direction sought with a large enough effect; inconclusive = small, poorly fitted or top-dose-only effect, or another doubt; inactive = no such curve, though single readings can be large; an effect the other way counts as inactive or inconclusive. % is set by controls: 0 for no effect and ±100 for the full control effect.
SMILES,CtBP-E1A blk,TDP1 block,TDP1 cell CPT,Six1-Eya2 blk,IL-1B inflam inh,DT40 TDP1 no CPT
Cc1cccc(OCC(=O)Nc2nc(-c3ccncc3)cs2)c1,3,-2%,-28%,0,47,?
COc1cccc(-c2csc(NC(=O)C3CC3)n2)c1,-6,9%,5.2µM*,-13,10,6.5µM*
COc1cc(OC)c(OC)cc1CN1CCCC(c2[nH]ncc2-c2cccc(C(F)(F)F)c2)C1 (configuration not stated),.,.,?,.,.,23µM*
COc1ccccc1Nc1nn2c(=O)c3ccc(C(=O)NCCC4=CCCCC4)cc3nc2s1,.,6%,1.5µM*,.,.,3.3µM*
CCN(C[C@H]1N[C@@](Cc2ccccc2)(C(=O)OC)[C@H]2C(=O)N(Cc3ccccc3)C(=O)[C@@H]12)S(=O)(=O)c1ccc(C(C)(C)C)cc1,3,2%,?,-2,0,16µM*
CC[C@@H](C)[C@@H]1CN([C@@H](CN2CCC[C@H]2CN2C(N)=NC[C@H]2CC(C)C)C(C)C)C(=N)N1CCCC1CCCC1,-21,-3%,?,1,?,?
CN(Cc1ccccc1)C(=O)Cn1nnc(-c2ccccc2)c1COc1ccc2ccccc2c1,-12,.,23µM*,-6,-7,18µM*
COc1ccc(CNc2ncnc3ccc(-c4ccccc4CN(C)C)cc23)c(OC)c1,.,16%[56.1 µM],21µM*,.,.,10µM*
COc1cc(CC(=O)Nc2ccc(N3CCOCC3)cc2)cc(OC)c1OC,.,5%,3%,-1,48,-24%
O=C(CSc1ccc(-c2cccs2)nn1)N1CCCCC1,0,0%,-12%,-6,0,-7%
CC(Sc1nnnn1-c1ccc(O)cc1)C(=O)NNC(=O)c1ccc(F)cc1 (configuration not stated),-1,2%,-27%,0,-3,?
O=C(NC1(O)C(=O)c2ccccc2C1=O)c1ccccc1,-4,-2%,26µM*,1,-8,?
Cc1c(NC(=O)c2nn3c(C(F)(F)F)cc(-c4ccccc4)nc3c2Br)c(=O)n(-c2ccccc2)n1C,?,-1%,-20%,-29,-1,?
Cc1nc(N2CCOCC2)c2c(C(=O)N(C)c3ccccc3)c(C)oc2n1,.,4%,1%,.,.,7%
Clc1ccc(C2=NNC(=NCc3ccc4c(c3)OCO4)SC2)cc1,?,5%,10µM*,?,?,5.8µM*
Cc1cc(C)nc(N(C#N)S(=O)(=O)c2ccccc2Cl)n1,8,-5%,1%,6,26,25%
O=C(c1cc2n(n1)C(C(F)(F)F)CC(c1ccc(Cl)cc1)N2)N1CCCC1 (configuration not stated),-16,-2%,?,7,-8,?
Cc1ccccc1-c1nc(CS(=O)(=O)CC(=O)NCCCN2CCCC2=O)c(C)o1,4,3%,-7%,14,-6,-3%
COc1cc(Cn2c3ccc(NC(=S)NCc4ccc(C)cc4)cc3c(=O)n2C)ccc1F,-20,.,?,-11,-29,21µM*
O=C(NCCC1=CCCCC1)c1ccc2c(=O)n3c(nc2c1)CCCCC3,-1,5%,?,-9,3,?
O=C(N/N=C/c1cccc([N+](=O)[O-])c1)c1ccc(COc2ccccc2-c2ccccc2)cc1,-16,3%,21µM*,-17,i,23µM*
NNC(=O)CNC(c1ccccc1)c1cc(Br)ccc1NC(=O)c1cccc(Cl)c1 (configuration not stated),1,-5%,?,2,-20,?
CCOC(=O)CNC(c1ccccc1)c1cc(Br)ccc1NC(=O)c1cccc(Cl)c1 (configuration not stated),.,-8%[12.3 µM],?,.,.,23µM*
O=C(CN1CCc2ccccc2C1)Nc1ccccc1N1CCCCCC1,-1,7%,?,-5,-13,?
CCOc1ccccc1-n1nnc(S(=O)(=O)c2ccc(C)cc2)c1N,.,-1%,?,.,.,12µM*
SMILES,CtBP-E1A blk,TDP1 block,TDP1 cell CPT,Six1-Eya2 blk,IL-1B inflam inh,DT40 TDP1 no CPT
CCc1sc(C(=O)NCCc2ccc(S(N)(=O)=O)cc2)cc1C,-22,1%,-5%,-15,-2,2%
COc1ccc(-c2cc(C(=O)N/N=C/c3cccnc3)c3cc(C)cc(C)c3n2)cc1,-1,4%[56.1 µM],18µM*,14,i,8.2µM*
COCCn1c(SCC(=O)N(C(C)C)C(C)C)nnc1-c1cc2ccccc2cc1O,-4,-6%,?,0,15,21µM*
Cc1ccc(S(=O)(=O)N2CCN(CCOc3c(Cl)cccc3Cl)CC2)cc1C,3,0%,21µM*,7,-1,?
COc1ccc(OC)c(/C=C/c2[nH]c(=O)[nH]c(=O)c2[N+](=O)[O-])c1,-13,.,19%,-23,-59*,2%
COn1c(SCc2ccc(C)cc2C)nc2ccccc2c1=O,9,-4%,21µM*,5,7,18µM*
CC1CCCCC1NC(=O)COCc1cc(-c2cccs2)on1 (configuration not stated),13,5%,?,5,-17,?
CN(CC(=O)N(CCO)Cc1ccccc1)S(=O)(=O)c1ccc2c(c1)c(=O)n(C)c(=O)n2C,-24,1%,-4%,-15,0,-1%
CCN(CC)S(=O)(=O)c1ccc(Cl)c(NC(=O)c2ccccc2C)c1,14,-1%,?,0,-1,23µM*
Cc1ccc(CS(=O)(=O)c2ccccc2-c2nnc(-c3ccc(Cl)cc3)o2)cc1,-1,4%,?,7,21,18µM*
Cc1cccc(-c2nc(S(=O)(=O)c3ccccc3)c(N3CCN(c4ccccc4)CC3)o2)c1,.,1%,18µM*,.,.,7.3µM*
Cc1ccc(C(C)C)c(OC/C(O)=C(\C#N)c2nc3ccccc3[nH]2)c1,3,.,8%,-17,-5,?
Cc1ccccc1N=Nc1c(C)[nH]n(-c2ccccc2)c1=O,2,5%,9%,-5,19,-22%
Cn1ccnc1Sc1cc(NCCCO)c([N+](=O)[O-])c2nonc12,-10,8%,3.3µM*,?,-101*,5.2µM*
CCCC(=O)Nc1cc(C(=O)NCc2ccccc2)ccc1S(=O)(=O)c1ccc(Cl)cc1,.,2%,21µM*,.,.,21µM*
Cc1ccccc1NC(=O)c1ccc(F)c(S(=O)(=O)N2CCCCC2)c1,-5,3%,-20%,0,-2,4%
